# PubChem BioAssay (NCATS)
# Inconclusive results are not listed. Where a call stands in place of a potency, no number is given. The source made the active and inactive calls. Calls follow the shape of the dose curve; as a rule, active = well fitted inhibition curve with a large enough effect; inconclusive = small, poorly fitted or top-dose-only effect; inactive = flat fitted curve, though single readings scatter.
# Target: Calcium and integrin-binding protein 1 (Homo sapiens) (UniProt Q99828)
# Assay: Primary qHTS for Identification of Calcium Integrin Binding Protein 1 (CIB1) Competitor (AID 1508620)
# Settings: CIB1-GST / FITC-alphaIIb peptide fluorescence polarization; series mostly up to 114 µM
# Excerpt: Assay Provider: Ulhas P. Naik, PhD Sidney Kimmel Medical College Thomas Jefferson University, Philadelphia, PA Primary function of platelets is to maintain hemostasis. At the site of vascular injury, platelets adhere to adhesive proteins such as collagen and von Willebrand factor. Adherent platelets are activated and generate soluble platelet agonists such as thrombin, ADP and thromboxane A2. Following exposure of circulating platelets to these agonists, results in platelet shape change, granule secretion and activation of platelet integrin alphaIIb-beta3. Ligand binding to activated integrin alphaIIb-beta3 triggers outside-in signaling, leading to platelet aggregation, stabilization of platelet plug, and clot retraction. Upon atherosclerotic plaque rupture also causes platelet plug formation, which underlies a number of cardiovascular diseases such as myocardial infraction and stroke. A number of anti-platelet drugs such as aspirin, clopidogrel, prasugrel, vorapaxar, and eptifibatide are currently available to prevent the thrombotic complications. However, these anti-platelet agents have several limitations including inherent variability in individual responses, developing resistance, and serious bleeding side effects. For these reasons they are not suitable for long-term protection. Based on the experiences with current anti-platelet drugs, it appears that the most useful therapeutic approach is to intersect the secondary responses such as integrin outside-in signaling or recruitment of platelets by TxA2 and secreted ADP. Compounds, which can largely preserve the primary hemostatic function of platelets but inhibit secondary response will be most desired therapeutic agents for treatment of cardiovascular disease. CIB1 is a calcium integrin binding protein, which specifically interact with the alphaIIb subunit of integrin alphaIIb-beta3. Binding of CIB1 to alphaIIb regulates the outside-in signaling in platelets, which is needed for thrombus stabilization and thrombus growth. […] Therefore, we propose that discovery of a small molecule that can prevent the association of CIB1 and alphaIIb-beta3 will be a potential anti-platelet agent that can block the thrombus formation without undue effect on hemostasis. Reference: [1] Naik MU, Nigam A, Manrai P, et al. CIB1 deficiency results in impaired thrombosis: the potential role of CIB1 in outside-in signaling through integrin alpha IIb beta 3. J Thromb Haemost.
# PROTOCOL TABLES SEQUENCE No. (1, 2, 3, etc.); […] (e.g., Cells, Incubation, Reagent, etc.); VALUE and DESCRIPTION. 1; Reagent; 3 uL; Protein or buffer (4/3x) 2; Compound; 46 nL; Control inhibitor / compound library 3; Time; 15 min; Room temperature incubation 4; Reagent; 1 uL; Fluorescent labeled peptide (4x) 5; Time; 1000 rpm; Centrifuge 6; Time; 15 min; Room temperature incubation 7; Detection; Ex 480/ Em 540; ViewLux Fluorescence Read NOTES (numbers refer to sequence above) 1; Protein Mixture: C1B1-GST (final concentrations of 1 uM). […] 3; Room temperature incubation. 4; Fluorescent Labeled Peptide: FITC-aIIb (final concentration of 100 nM). Sequence of alphaIIb peptide: Acetyl-[…]-FITC (purity is 95.83%). 5; Centrifuge 1000 rpm (164 g) for 15 seconds. 6; Room temperature incubation. 7; ViewLux Fluorescent Polization Read: excitation = 480(20) / emission = 540(25) S and P; FITC Dichroic mirror.
# Potency is read from the fitted curve at half-maximal effect.
# Calcium and integrin-binding protein 1 (Homo sapiens), sequence (Q99828 whole entry, looked up): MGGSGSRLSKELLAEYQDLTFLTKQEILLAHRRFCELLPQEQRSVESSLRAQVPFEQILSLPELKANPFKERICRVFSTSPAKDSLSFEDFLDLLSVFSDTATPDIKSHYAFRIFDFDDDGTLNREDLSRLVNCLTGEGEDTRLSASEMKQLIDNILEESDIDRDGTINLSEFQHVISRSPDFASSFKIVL
row,Compound,Potency
1,Nc1c(CC(=O)O)cccc1C(=O)c1ccc(Br)cc1,inactive
2,CC(=O)c1ccc(OCC(=O)N2CCCCC2)cc1,inactive
3,O=C(O)Cc1ccc(-c2ccccc2)cc1,inactive
4,COC(=O)C1=C(C)NC(C)=C(C(=O)OC)C1c1cccc(NC(=O)NCCCN2CCC(c3cccc(OC)c3)CC2)c1,inactive
5,Cc1ccc2c(n1)Oc1ccc(C(C)C(=O)OCC(=O)N(C)C)cc1C2 (stereo not given),inactive
6,CCNC(=O)[C@H]1O[C@@H](n2cnc3c(N)nc(NCCc4ccc(CCC(=O)O)cc4)nc32)[C@H](O)[C@@H]1O,inactive
7,C[C@H](O)[C@H](O)[C@H]1CNc2nc(N)[nH]c(=O)c2N1,inactive
8,Clc1ccccc1-c1nc(-c2ccncc2)no1,inactive
9,COc1cc(NC(C)CCCN)c2ncccc2c1 (stereo not given),inactive
10,CN(C)CCn1nnnc1SCC1=C(C(=O)O)N2C(=O)[C@@H](NC(=O)Cc3csc(N)n3)[C@H]2SC1,inactive
11,c1ccc2sc(SN3CCOCC3)nc2c1,inactive
12,Cc1c(N)c(=O)n(-c2ccccc2)n1C,inactive
13,CCCC(=O)OC[C@@H](OC(=O)CCC)[C@@H](OC(=O)CCC)[C@H](Cn1c2nc(=O)[nH]c(=O)c-2nc2cc(C)c(C)cc21)OC(=O)CCC,2820 nM (active)
14,O=C(Nc1ccc2[nH]ncc2c1)C1CCC1,inactive
15,Nc1ccc(C(=O)O)c(O)c1,inactive
16,O=C(O)c1cc(O)c(O)c(O)c1,inactive
17,CC(C(=O)O)c1ccc(C(=O)c2ccccc2)s1 (stereo not given),inactive
18,C#CC1(O)CC[C@H]2[C@@H]3CCC4=CCCC[C@@H]4[C@H]3CC[C@@]21C (stereo not given in full),inactive
19,O=C(Nc1ccc2c(c1)CCN(Cc1ncn[nH]1)C2)c1ccccc1-c1ccc(C(F)(F)F)cc1,inactive
20,O=C1CN(/N=C/c2ccc([N+](=O)[O-])o2)C(=O)N1,inactive

row,Compound,Potency
1,CCCCCCCCCCCCCCCC(=O)OC(C)C,inactive
2,N=C(N)N,inactive
3,CC(C(=O)O)c1ccc2c(c1)[nH]c1ccc(Cl)cc12 (stereo not given),inactive
4,COc1cc2c3cc1Oc1cc(ccc1O)C[C@@H]1c4c(cc(OC)c(O)c4Oc4ccc(cc4)C[C@@H]3N(C)CC2)CC[N+]1(C)C,inactive
5,CCCCN(CC)c1nc(C)nc2c1c(C)cn2-c1c(C)cc(C)cc1C,inactive
6,NC(=O)C(c1ccccc1)(c1ccccc1)[C@@H]1CCN(CCc2ccc3c(c2)CCO3)C1,inactive
7,CC1(C)[C@@H](O[C@H]2O[C@H](C(=O)O)[C@@H](O)[C@H](O)[C@H]2O[C@@H]2O[C@H](C(=O)O)[C@@H](O)[C@H](O)[C@H]2O)CC[C@]2(C)[C@H]3C(=O)C=C4[C@@H]5C[C@@](C)(C(=O)O)CC[C@]5(C)CC[C@@]4(C)[C@]3(C)CC[C@@H]12,inactive
8,C[N+]1(C)[C@@H]2CC(OC(=O)[C@H](CO)c3ccccc3)C[C@H]1[C@@H]1O[C@@H]12 (stereo not given in full),inactive
9,O=C(O)CC1CC(c2ccccc2)=NO1 (stereo not given),inactive
10,CC1(C)S[C@@H]2[C@H](NC(=O)[C@H](NC(=O)N3CCN(S(C)(=O)=O)C3=O)c3ccccc3)C(=O)N2[C@H]1C(=O)O,inactive
11,O=C(CCN1CCN(CCO)CC1)N1c2ccccc2Sc2ccc(C(F)(F)F)cc21,inactive
12,Nc1nc2ccc([N+](=O)[O-])cc2s1,inactive
13,C#C[C@]1(O)CC[C@H]2[C@@H]3CCc4cc(O)ccc4[C@H]3CC[C@@]21C,inactive
14,COc1ccc(-c2cc(=S)ss2)cc1,inactive
15,CN1[C@@H]2CC[C@H]1CC(OC(c1ccccc1)c1ccccc1)C2 (stereo not given in full),inactive
16,c1ccc2sc(SSc3nc4ccccc4s3)nc2c1,inactive
17,CCCOC(=O)c1ccc(O)cc1,inactive
18,COC(=O)Nc1nc2ccc(C(=O)C3CC3)cc2[nH]1,inactive
19,Cc1onc(-c2c(F)cccc2Cl)c1C(=O)N[C@@H]1C(=O)N2[C@@H]1SC(C)(C)[C@@H]2C(=O)O,inactive
20,O=C(O)c1ccccc1Nc1cccc(C(F)(F)F)c1,inactive
